# Test results taken from PMC5869772, “Quantitative profiling of BATF family proteins/JUNB/IRF hetero-trimers using Spec-seq”.
# Key:
# Experiment in all cases: Spec-seq (EMSA and sequencing of bound and unbound bands); 100 nM BATFx-JUNB, 1 uM dsDNA library, 50 mM K acetate, 20 mM Tris-acetate, 10 mM Mg acetate, 100 ug/ml BSA, pH 7.9, 10% glycerol, 30 min on ice; native 9% PAGE at 4 C; low values mean tight binding
# Conditions in all cases: protein: recombinant;recombinant; tags: N-terminal mCherry-TEV, cleaved off;C-terminal 6His; copies: 1;1; dsDNA, one strand shown
# [1] = target: T1, BATF;JUNB (human;human, UniProt Q16520;P17275 1-125;148-347, |)
# T1 sequence 1: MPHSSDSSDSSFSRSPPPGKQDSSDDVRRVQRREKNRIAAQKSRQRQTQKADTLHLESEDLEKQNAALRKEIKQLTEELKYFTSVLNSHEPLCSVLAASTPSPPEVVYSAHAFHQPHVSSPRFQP
# T1 sequence 2: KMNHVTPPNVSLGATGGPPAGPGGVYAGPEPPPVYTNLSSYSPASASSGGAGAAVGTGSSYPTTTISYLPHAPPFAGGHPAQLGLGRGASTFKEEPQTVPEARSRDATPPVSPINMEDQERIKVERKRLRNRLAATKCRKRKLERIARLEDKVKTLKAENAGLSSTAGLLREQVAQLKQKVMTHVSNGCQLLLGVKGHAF
# Outline: (§1)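 The protein, at 100 nM, was incubated with 1 μM double-stranded degenerate DNA library for 30 min on ice in NEB Cutsmart buffer with 10% glycerol, then resolved by native 9% PAGE at 4 °C. Excised bound and unbound bands were PCR-barcoded and Illumina-sequenced, and each sequence's relative binding energy in kT is −ln of its bound/unbound read-count ratio.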
# [2] = target: T2, BATF2 (bZIP);JUNB (human;human, UniProt Q8N1L9;P17275 1-142;148-347, |)
# T2 sequence 1: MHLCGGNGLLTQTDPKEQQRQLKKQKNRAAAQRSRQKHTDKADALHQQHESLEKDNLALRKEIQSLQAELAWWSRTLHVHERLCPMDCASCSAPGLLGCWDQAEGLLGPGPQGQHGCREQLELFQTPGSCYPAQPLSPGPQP
# T2 sequence 2: T1 sequence 2
# Outline: as §1
# [3] = target: T3, BATF3;JUNB (human;human, UniProt Q9NR55;P17275 1-127;148-347, |)
# T3 sequence 1: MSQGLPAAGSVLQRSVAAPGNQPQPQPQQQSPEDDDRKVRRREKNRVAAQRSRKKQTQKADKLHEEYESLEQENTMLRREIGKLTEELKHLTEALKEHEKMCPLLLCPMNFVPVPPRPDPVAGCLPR
# T3 sequence 2: T1 sequence 2
# Outline: as §1
Sequence,binding signal [1] [kT],binding signal [2] [kT],binding signal [3] [kT]
GATAGTCTCATTTTCACCCCGTGAAATGACTGACTTGTTCCATTACAGTATCTGT,-0.088,0.456,0.305
GATAGTCTCATTTTCACCCCGTGAAATCACGTCATTGTTCCATTACAGTATCTGT,-0.743,-0.494,-1.33
GATAGTCTCATTTTCACCCCGTGAAATGACTCTTTTGTTCCATTACAGTATCTGT,0.109,0.673,0.524
GATAGTCTCATTTTCACCCCGTGAAATGAGTTATTTGTTCCATTACAGTATCTGT,0.153,0.843,0.54
GATAGTCTCATTTTCACCCCGTGAAAGTGAGTCATTGTTCCATTACAGTATCTGT,-1.22,-0.978,-1.65
GATAGTCTCATTTTCACCCCGTGAAATGACCCACTTGTTCCATTACAGTATCTGT,0.593,1.04,0.927
GATAGTCTCATTTTCACCCCGTGAAATGACGGCATTGTTCCATTACAGTATCTGT,-0.148,0.419,-0.439
GATAGTCTCATTTTCACCCCGTGAAATGAGTCTCTTGTTCCATTACAGTATCTGT,0.273,1.09,0.936
GATAGTCTCATTTTCACCCCGTGAAATGAGTCAGTTGTTCCATTACAGTATCTGT,-0.773,-0.0533,-0.715
GATAGTCTCATTTTCACCCCGTGAAATGACTCGTTTGTTCCATTACAGTATCTGT,-0.0971,0.491,0.243
GATAGTCTCATTTTCACCCCGTGAAATGACTTAATTGTTCCATTACAGTATCTGT,-0.138,0.212,-0.344
GATAGTCTCATTTTCACCCCGTGAAATGACTCACTTGTTCCATTACAGTATCTGT,-0.778,-0.378,-0.943
GATAGTCTCATTTTCACCCCGTGAAAGTCAGTCATTGTTCCATTACAGTATCTGT,-0.0489,0.348,0.152
GATAGTCTCATTTTCACCCCGTGAAAATGTGTCATTGTTCCATTACAGTATCTGT,-0.713,-0.258,-0.757
GATAGTCTCATTTTCACCCCGTGAAATGAGTTAGTTGTTCCATTACAGTATCTGT,0.169,0.988,0.772
GATAGTCTCATTTTCACCCCGTGAAATGGAGTCATTGTTCCATTACAGTATCTGT,-0.329,0.239,-0.305

Sequence,binding signal [1] [kT],binding signal [2] [kT],binding signal [3] [kT]
GATAGTCTCATTTTCACCCCGTGAAATTGAGTCATTGTTCCATTACAGTATCTGT,-0.981,-0.804,-1.45
GATAGTCTCATTTTCACCCCGTGAAATGAGTAAATTGTTCCATTACAGTATCTGT,-0.0981,0.684,0.363
GATAGTCTCATTTTCACCCCGTGAAATGACTCTATTGTTCCATTACAGTATCTGT,-0.0428,0.602,0.236
GATAGTCTCATTTTCACCCCGTGAAATTAGTCATTTGTTCCATTACAGTATCTGT,-0.885,-0.599,-1.19
GATAGTCTCATTTTCACCCCGTGAAATGACGCAGTTGTTCCATTACAGTATCTGT,-0.301,0.363,-0.216
GATAGTCTCATTTTCACCCCGTGAAATTGGGTCATTGTTCCATTACAGTATCTGT,0.183,0.516,-0.0123
GATAGTCTCATTTTCACCCCGTGAAATGAGTAAGTTGTTCCATTACAGTATCTGT,-0.362,0.572,0.139
GATAGTCTCATTTTCACCCCGTGAAATGACCCATTTGTTCCATTACAGTATCTGT,0.311,0.823,0.67
GATAGTCTCATTTTCACCCCGTGAAATGACACATTTGTTCCATTACAGTATCTGT,-0.137,0.424,0.0792
GATAGTCTCATTTTCACCCCGTGAAATGACGTCATTGTTCCATTACAGTATCTGT,-1.05,-1.32,-1.75
GATAGTCTCATTTTCACCCCGTGAAATGACACAATTGTTCCATTACAGTATCTGT,0.0803,0.413,-0.063
GATAGTCTCATTTTCACCCCGTGAAATGACTTACTTGTTCCATTACAGTATCTGT,0.0298,0.563,0.342
GATAGTCTCATTTTCACCCCGTGAAATAACGTCATTGTTCCATTACAGTATCTGT,-0.467,-0.287,-1.09
GATAGTCTCATTTTCACCCCGTGAAATGACATCATTGTTCCATTACAGTATCTGT,-0.531,-0.296,-1.1
GATAGTCTCATTTTCACCCCGTGAAAGGACGTCATTGTTCCATTACAGTATCTGT,-0.227,0.108,-0.474
GATAGTCTCATTTTCACCCCGTGAAATGAGTAACTTGTTCCATTACAGTATCTGT,-0.237,0.714,0.295
